Screening data: PubChem, several laboratories
Shown are actives, neighbours in structure and some others; about 1.9% of the full set was active somewhere.
MCL1 BIM primary – inhibitors of MCL1 binding to BIM-BH3, primary screen, biochemical, fluorescence polarization; GST-MCL1 / FITC-Bim-BH3 fluorescence polarization; inhibition, % at 10.9 µM; 320,000 compounds, 0.68% hits; AID 2057, 2009;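 active = inhibition above the mean inhibition of all tested compounds plus 3 SD, set per campaign, cut at about 40% in these data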;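 also: 0% = DMSO wells and 100% = unlabeled Bim-BH3 peptide control; higher means more loss of mP so more displacement of Bim peptide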
Target sequence (Q07820 whole entry, looked up): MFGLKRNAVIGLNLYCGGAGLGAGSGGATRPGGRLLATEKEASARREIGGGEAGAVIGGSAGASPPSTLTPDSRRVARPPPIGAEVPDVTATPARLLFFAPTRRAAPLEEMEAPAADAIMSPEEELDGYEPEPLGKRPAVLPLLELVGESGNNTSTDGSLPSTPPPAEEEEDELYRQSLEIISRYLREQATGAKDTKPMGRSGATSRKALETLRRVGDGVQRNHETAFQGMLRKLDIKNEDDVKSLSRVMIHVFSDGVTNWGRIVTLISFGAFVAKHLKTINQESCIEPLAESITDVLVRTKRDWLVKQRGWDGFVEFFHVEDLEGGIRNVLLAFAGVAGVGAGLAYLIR
MEX-5 binding – MEX-5 zinc finger RNA-binding disruptors – biochemical, C. elegans, fluorescence polarization, MLPCN library, primary screen. Zinc finger protein mex-5 (Caenorhabditis elegans), Q9XUB2. MEX-5/FITC-TCR2 RNA binding; active compounds read low. activity score (negative = inhibition of binding), % at 10 µM. 300,000 compounds, 0.38% hits;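 active = inhibition past about -25% in most replicates, and total fluorescence under double the plate's negative control median, limit read from the data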;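 also: 0% = DMSO and -100% = 5 µM competing unlabeled TCR2 RNA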
BCLXL inh – inhibitors of human Bcl-xL, primary screen, biochemical, fluorescence polarization, HTS. Bcl-2-like protein 1 (Homo sapiens), Q07817. GST-Bcl-xL / FITC-Bim BH3 peptide fluorescence polarization. inhibition, % at 10.9 µM. 320,000 compounds, 0.7% hits;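 active = inhibition above the mean of all tested compounds plus 3 SD, cutoff set per campaign, cut at about 30% in these data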;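 also: 0% = DMSO wells and 100% = unlabeled Bim-BH3 peptide competitor; inhibitors lower millipolarization by displacing the labeled peptide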
Target sequence (Q07817 whole entry, looked up): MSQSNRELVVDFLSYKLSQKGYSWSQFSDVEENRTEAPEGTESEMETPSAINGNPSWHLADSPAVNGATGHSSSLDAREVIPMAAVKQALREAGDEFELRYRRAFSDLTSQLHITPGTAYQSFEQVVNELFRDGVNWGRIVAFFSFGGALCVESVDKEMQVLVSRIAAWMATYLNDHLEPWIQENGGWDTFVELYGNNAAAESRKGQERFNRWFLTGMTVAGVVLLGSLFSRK
GLD-1 TGE inh – GLD-1/TGE RNA complex disruptors, primary screen, biochemical, fluorescence polarization; Female germline-specific tumor suppressor gld-1 (Caenorhabditis elegans), Q17339; purified GLD-1 + fluorescein TGE RNA; inhibition, % at 5.96 µM; 320,000 compounds, 0.44% hits;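 active = percent inhibition above a per-plate cutoff, the plate mean of test compounds plus 3 SD, cut at about 30% in these data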;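 also: 0% = DMSO wells with GLD-1 and probe and 100% = wells lacking GLD-1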
Yeast superoxide – reduction of superoxide in aged yeast, primary screen, HTS | 330,000 compounds, 0.18% hits | superoxide response (% of plate mean), % at 10 µM | S. cerevisiae aged cells, superoxide DHE fluorescence; active compounds read low;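 active = superoxide response under a set limit, about three screen SD below normal, cut at about 65% in these data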;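 also: yeast aged for seven days with compound at 30 °C before DHE staining; 100% = average MFI of all compound-treated wells on the plate with controls excluded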
LANA-H2A inh – blockers of LANA interaction with H2A/H2B – biochemical, FP readout, HTS, primary screen. cell-free LANA-H2A/H2B peptide, fluorescence polarization. inhibition, % (concentration not given with the values). 320,000 compounds, 0.6% hits. AID 2629, 2010. Protein LANA1 (Human herpesvirus 8 type P (isolate GK18)), Q9QR71; in the data active = inhibition mostly above about 10%, no sharp cut-off; inactive = mostly below about 6.7%
* = called active by the depositor; / = not tested or not shown; + = active, no number.

SMILES	MCL1 BIM primary	MEX-5 binding	BCLXL inh	GLD-1 TGE inh	Yeast superoxide	LANA-H2A inh
Cc1nc2ccc(NS(=O)(=O)c3c(F)cc(F)cc3Br)cc2s1	1.8	/	-0.2	-2.1	101.9	0.3
Cc1cc(C(=O)NN=C2CCCC2)c2ccccc2n1	7.1	-3.3	0.1	-3.6	106.0	/
COc1ccc(/C=C/C(=O)O/N=C(\N)c2ccccn2)cc1OC	/	/	/	-1.9	106.5	20.7*
NC(=O)NC(CC(=O)NCCc1ccccn1)c1ccccc1Cl (stereo unspecified)	3.3	3.3	0.5	-2.7	94.3	15.0*
Cn1ncc(Cl)c1C(=O)NCC1CCCO1 (stereo unspecified)	4.3	4.8	2.4	-5.3	102.2	13.6*
CC1=C/C(=C\c2ccc3c(c2)OCO3)C(=O)S1	10.2	1.2	8.4	5.3	109.2	1.0
Cc1nnsc1S(=O)c1ccccc1Cl (stereo unspecified)	-2.1	2.8	4.8	-5.2	93.5	1.2
COc1ccc([N+](=O)[O-])cc1NC(=O)C(C)NNC(=O)c1cccc([N+](=O)[O-])c1 (stereo unspecified)	/	/	/	4.8	85.2	4.3
Cc1ccc(C)c(N2CCN(C(=O)Cc3c(C(=O)O)[nH]c4ccc(Cl)cc34)CC2)c1	2.0	0.2	9.9	8.3	122.7	-4.2
COc1ccccc1-c1ccc(=O)n(CC(=O)NCc2cccs2)n1	5.1	-1.2	8.6	1.2	106.1	-11.3
C[C@H](CO)N1C[C@H](C)[C@@H](CN(C)C(=O)NC2CCCCC2)Oc2ccc(NC(=O)Cc3ccccc3)cc2C1=O	/	/	/	2.1	77.8	6.0
O=C(Nc1cccc(S(=O)(=O)N2CCOCC2)c1)c1cnccn1	6.5	-0.2	-5.2	1.8	105.2	-1.4
COC(=O)C1Sc2[nH]c(=O)sc2C2c3ccccc3OC(=O)C12 (stereo unspecified)	11.0	-0.7	1.6	-0.5	119.9	-0.7
CCCCn1c(SCC(=O)Nc2ccc3c(c2)CCC3)nc2ccccc2c1=O	0.5	-1.1	4.1	0.9	79.6	0.5
O=C(Cc1ccc(S(=O)(=O)N2CCOCC2)s1)Nc1cc(Cl)ccc1Cl	-7.0	/	-3.1	-7.1	89.7	+
CC(C)c1ccc(C(=O)CN2C(=O)NC3(CCc4ccccc43)C2=O)cc1 (stereo unspecified)	/	/	/	1.3	97.8	-3.9
CCN(C[C@H]1N[C@@](C)(C(=O)OC)[C@H]2C(=O)N(C)C(=O)[C@@H]12)C(=O)Nc1ccc(Cl)cc1	/	/	/	1.6	98.9	3.4
Cc1nc(S/C(=C\c2ccc(OCc3ccccc3Cl)cc2)C(=O)O)n[nH]1	7.4	/	4.5	8.2	105.8	-5.2
CN(C(=O)c1cc2c(=O)n3ccccc3nc2n1C)C1CCCCC1	-0.3	-1.2	3.9	4.3	/	-1.6
CCOc1ccc(CC(=O)Nc2nccs2)cc1OCC	-7.1	2.5	-3.9	3.0	94.8	20.7*
Nc1c(N(CCC2=CCCCC2)C(=O)Cc2ccc(F)cc2)c(=O)[nH]c(=O)n1Cc1ccccc1	-6.3	0.6	-3.5	3.2	94.8	-1.8
NNC(=O)c1cc(NS(=O)(=O)c2cccs2)cc(NS(=O)(=O)c2cccs2)c1	/	/	/	1.7	160.9	2.5
COc1ccc(C(C)(C)C)cc1NC(=O)CCc1c(C)noc1C	0.2	/	-3.5	1.5	110.4	30.0*
Cc1cc(C(=O)N/N=C2\CC(=O)CC(C)(C)C2)c2ccccc2n1	21.8	-4.1	18.1	63.0*	96.1	2.9
NC(=O)c1c(NC(=O)C2CCCO2)sc2c1CCC2 (stereo unspecified)	5.3	0.2	-2.9	1.4	95.2	-2.6
SMILES	MCL1 BIM primary	MEX-5 binding	BCLXL inh	GLD-1 TGE inh	Yeast superoxide	LANA-H2A inh
CC1(C)CC(=O)C(C(C#Cc2ccccc2)C2=C(O)CC(C)(C)CC2=O)=C(O)C1	4.4	-1.9	1.8	2.0	84.9	17.4*
COc1ccc2c(Cl)c(C(=O)N/N=C3\CCCC(=O)C3)sc2c1	23.4	-0.2	39.9*	128.7*	96.4	4.2
Cn1c(N)c(C(=O)CSc2nnc(C3CC3)n2-c2ccccc2)c(=O)[nH]c1=O	/	/	/	-1.5	93.9	4.0
O=C(NCc1ccco1)c1cccc2c1C(=O)c1ccc(N3CCC(Cc4ccccc4)CC3)cc1S2(=O)=O	/	/	/	91.3*	120.0	-0.6
CCCCc1cc(=O)oc2cc(OCC(=O)NCCN3CCOCC3)ccc12	7.1	0.5	4.3	9.2	99.3	15.3*
COc1ccc2ccccc2c1/C=N/NC(=O)c1sc(N)c(C#N)c1C	-18.8	1.4	-8.4	-12.6	111.5	+
Cc1cc[n+](-c2[nH]c(=O)sc2/C=N/N=C(\[O-])c2ccncc2)cc1	49.3*	-23.2	38.1*	19.8	101.8	-3.8
O=C(Cn1cc(C(F)(F)F)ccc1=O)Nc1cccc(S(=O)(=O)N2CCOCC2)c1	4.1	1.3	-4.1	-7.6	111.4	22.3*
Nc1cnc(Nc2ccc(Br)cc2)nc1N	1.0	1.0	4.8	-10.4	94.6	1.4
COc1cccc(C(C(=O)NC2CCCCC2)N(C(=O)c2csnn2)C2CC2)c1 (stereo unspecified)	4.3	-0.5	-0.7	-5.5	88.2	12.9*
CCSC1=N/C(=C\c2ccccc2)C(=O)N1	-0.5	-39.9*	3.8	4.4	84.0	1.9
COc1ccc(S(=O)(=O)N2CCOCC2)cc1NC(=O)c1sccc1C	-11.2	/	0.8	-2.5	96.2	4.1
O=C(Cc1ccc2ccccc2c1)Nc1ccccc1Br	6.7	4.2	1.4	0.3	92.2	39.0*
Cc1ccc2occ(CN3CCN(Cc4ccccc4)CC3)c(=O)c2c1	-9.1	-0.3	-2.8	3.3	97.6	3.5
COc1ccc2oc(C(=O)N3CCN(C(=O)c4ccco4)CC3)c(C)c2c1	-5.0	0.5	-2.0	3.6	92.2	19.9*
CCc1ccc(S(=O)(=O)Nc2cc(SCC(=O)O)c(O)c3ccccc23)cc1	28.2	-52.0*	25.1	-1.2	154.8	2.6
CCCCOc1ccc(Nc2cc(Cl)ccc2C(=O)O)cn1	35.9	-6.8	36.9*	16.6	165.8	-4.1
CC(C)(C)[C@H]1COC(=O)[C@H](NC(=O)OCC2c3ccccc3-c3ccccc32)C/C=C\C[C@@H](CC(=O)N[C@@H](CO)Cc2ccccc2)C(=O)N1	/	/	/	-4.2	89.5	-4.7
Cc1ccc(C(=O)/C=C/Nc2cccc(O)c2)cc1	40.2*	-1.6	40.2*	12.9	87.2	6.2
CCOC(=O)/C=C1/SCC(=O)N1CC(=O)Nc1cccc(F)c1	-13.0	/	-3.5	-5.6	98.0	/
